The values below come from the supplement of paper PMC13380429.

Experiment [1] relates to Vero E6 infected with SARS-CoV-2. The experiment is described as follows: morphology score (similarity to uninfected cells); higher = more like uninfected cells. The note with it: 24 h.
Experiment [2] shares this test system. Kind of experiment: SARS-CoV-2 infection rate relative to infected DMSO; higher = more infection, active = 60 or less. The note with it: 24 h.

In turn, `Nc1ncccc1-c1nc2ccc(-c3ccccc3)nc2n1-c1ccc(C2(N)CCC2)cc1` (10 µM) showed a morphology score in experiment [1] of 0.702. For the same compound, the SARS-CoV-2 infection rate in experiment [2] was 29.5% (active).

In the case of `C[C@H](N)Cc1cccc(O)c1` [gepefrine] (10 µM), the morphology score in experiment [1] is -0.0218. Also, the SARS-CoV-2 infection rate in experiment [2] is 106% (inactive).

`CNC(=O)c1ccc(Nc2ncc(C(F)(F)F)c(NCc3nccnc3N(C)S(C)(=O)=O)n2)cc1` [defactinib] (0.833333 µM) displayed a morphology score in experiment [1] of 0.0478. The SARS-CoV-2 infection rate in experiment [2] is 100% (inactive).
